Each structure is given as a SMILES string. In all, about 220,000 compounds went through this assay and about 770 (0.35%) were called active. About 15% were inconclusive and are not listed. The list comes from a sample in which actives are over-represented; it also holds similar structures and randomly drawn compounds. Values without a mark were called inactive. No stated cut-off is given here; in the data, active means binding response below about 49% or above about 150%; inconclusive means no clear call, values can overlap the other calls; inactive means in between.

Results on 26 molecules are retold here after PubChem BioAssay AID1439 (NMMLSC, 2008).

Guanine nucleotide-binding protein G(o) subunit alpha (Homo sapiens), sequence (P09471 whole entry, looked up): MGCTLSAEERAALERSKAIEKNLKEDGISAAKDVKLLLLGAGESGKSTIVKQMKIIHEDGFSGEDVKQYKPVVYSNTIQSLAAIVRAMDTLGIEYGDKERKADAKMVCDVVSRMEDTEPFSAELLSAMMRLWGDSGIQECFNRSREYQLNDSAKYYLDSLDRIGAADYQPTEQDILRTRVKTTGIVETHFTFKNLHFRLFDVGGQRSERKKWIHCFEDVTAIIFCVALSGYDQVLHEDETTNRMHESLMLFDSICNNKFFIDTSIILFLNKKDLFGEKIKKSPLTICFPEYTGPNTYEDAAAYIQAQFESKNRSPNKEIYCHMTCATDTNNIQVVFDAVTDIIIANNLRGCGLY

The experiment concerns the target Guanine nucleotide-binding protein G(o) subunit alpha (Homo sapiens) (UniProt P09471). The experiment is described as follows: RGS7-Galphao binding modulators, primary screen, biochemical, multiplexed bead flow cytometry (AID 1439).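 Further: fluorescent Galphao held in activated GDP-AlF4 state binding bead-coupled RGS7.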 To be noted: at 10 µM, actives lie on both sides. (In general: In flow cytometry, cells or beads pass a laser one at a time.)
As for `Cc1ccc(-c2cc(C(F)(F)F)n3ncc(C(=O)N4CCCCC4c4cccnc4)c3n2)cc1` (stereo unspecified), the binding response (% of control) is 100%. The figure for `FC(F)Oc1ccccc1C1CC(c2ccc(Br)s2)Nc2ncnn21` (stereo unspecified) is 163% (active); for `Fc1ccc(COc2cccc(-c3n[nH]c(=S)o3)c2)cc1` it is 103%; for `O=C(NC1CC1)c1cccc(Br)c1` it is 102%. On to `NS(=O)(=O)c1ccc(NC(=S)NNC(=O)c2cccs2)cc1`, for which the binding response (% of control) is 109%. In the case of `COc1cc(/C=C/C(=O)N2c3ccccc3Sc3ccc(C(F)(F)F)cc32)cc(OC)c1OC`, the binding response (% of control) is 104%. The value for `COCC(C)n1c(C)cc(C(=O)COc2ccc(C)nc2[N+](=O)[O-])c1C` (stereo unspecified) was 100%. The figure for `Cc1ccc(N2C(=O)C3C(c4ccccc4)(C2=O)C3(c2ccccc2)c2ccccc2)cc1` (stereo unspecified) is 14.4% [inhibitor] (active). Consider `CN1CCN(Cc2c(O)ccc3c2oc(=O)c2ccccc23)CC1`, for which the binding response (% of control) is 99.2%. On to `COc1ccc(C2=NOC(COC(=O)c3ccc4ccccc4n3)C2)cc1` (stereo unspecified), for which the binding response (% of control) was 97%.

As for `CCOC(=O)C1C(c2ccc(Cl)cc2)NC(=S)NC1(O)C(F)(F)F` (stereo unspecified), the binding response (% of control) is 103%. The value for `Cc1cc(C)nc(/N=C2\NC(=O)CC(C(=O)O)N2c2ccc(Cl)cc2Cl)n1` (stereo unspecified) was 170% (active).

For the molecule `COc1cc(OC)nc(NC(=O)CCl)n1`, the binding response (% of control) was 100%. The figure for `O=C(CC1SC(=Nc2ccccc2F)N(CCN2CCOCC2)C1=O)Nc1ccc(F)cc1F` (stereo unspecified) is 87%; for `CCn1ccnc1CN(C)Cc1nc(-c2ccc3c(c2)OCO3)no1` it is 96.5%. The figure for `O=C(NC1CC1)c1ccc2c(c1)NC(=O)c1ccccc1S2` is 191% (active); for `COC(=O)Cn1cc(/C=C/[N+](=O)[O-])c2ccccc21` it is 102%; for `CCOC(=O)CSc1nc2c(sc(=S)n2CCc2ccccc2)c(=O)n1Cc1ccco1` it is 113%. Regarding `CC(=O)Nc1ccc(NC(=O)COc2ccccc2C(=O)Nc2cccc(Cl)c2Cl)cc1`, the binding response (% of control) was 94.1%. The figure for `COc1ccccc1NC(=O)C[n+]1ccccc1` is 99.2%; for `O=C(Nc1ccccc1Cl)c1ccccc1S(=O)(=O)c1ccccc1[N+](=O)[O-]` it is 90.2%.

For the molecule `Cc1cc(C)cc(N(CC(=O)Nc2c(C)n(C)n(-c3ccccc3)c2=O)S(C)(=O)=O)c1`, the binding response (% of control) is -21.3% [inhibitor] (active). In the case of `Cc1cc(NC(=O)COc2ccc(Cl)cc2Cl)n(CCC#N)n1`, the binding response (% of control) was 93.9%.

In the case of `Cc1nc2ccccc2c(C)c1C(=O)c1ccc(F)cc1`, the binding response (% of control) is 97.5%.

As for `CCN(CC)CCOC(=O)c1ccc(NC(=O)CNC(=O)c2ccccc2)cc1`, the binding response (% of control) is 98.5%. The value for `O=C(CSc1ccc2nnc(-c3ccccc3)n2n1)N1CCCc2ccccc21` was 207% (active).
